Reference: the supplement of paper PMC12636033
± gives the standard deviation of the averaged measurements. Over roughly 33,000 sequences, “E-score (rank enrichment, -0.5 to 0.5)” has its median near -0.0075; the highest 2% begin near 0.23. This excerpt belongs to a sample that is enriched for the highest values.

Tested on: WT Max(13-93) synthetic (M65Nle)
Assay: PBM 8-mer E-score (E-score (rank enrichment, -0.5 to 0.5)); higher = stronger preferential binding
Experimental: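 Protein binding microarray (universal PBM chip covering all 10-mers in fixed probe flanks) with chemically synthesized human Max(13-93) bHLH-LZ analogs (not full-length Max) bearing noncanonical residues (hArg, Tha, Aib, Nle at 65) and aromatic Cys staples. Read-out per 8-mer (and its reverse complement): E-score (rank-based enrichment, -0.5 to 0.5) and Z-score of median probe intensity.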

Row | Sequence | PBM 8-mer E-score
1 | ATAACGTG | 0.261 ± 0.046
2 | ACCGCACC | -0.0552 ± 0.13
3 | ACCGAAGC | -0.0719 ± 0.043
4 | ATAACGTC | 0.136 ± 0.042
5 | ACACGTAT | 0.192 ± 0.027
6 | CAACTATA | 0.119 ± 0.098
7 | CCGCATGC | 0.2 ± 0.02
8 | CTATGTTA | 0.16 ± 0.052
9 | TGCGTACA | 0.188 ± 0.13
10 | TGTAGAAA | 0.284 ± 0.026
11 | CTATATCC | 0.135 ± 0.012
12 | CTAAAACA | -0.07401 ± 0.00047
13 | CTTTCTAA | 0.0817 ± 0.047
14 | AATTAAAC | 0.218 ± 0.018
15 | ACATATAC | -0.00226 ± 0.03
16 | ATAACACG | 0.307 ± 0.0054
17 | CCCCCGTC | -0.0979 ± 0.09
18 | AATACAAA | 0.288 ± 0.024
19 | AAGTGACT | -0.00483 ± 0.05
20 | TATAACCA | 0.17 ± 0.0076
21 | ACCGTAAT | -0.00988 ± 0.068
22 | AGTTAACA | 0.0439 ± 0.0024
23 | GAACGTGA | -0.00116 ± 0.019
24 | CGGAACAC | -0.0883 ± 0.0097
25 | CATGCTGG | 0.314 ± 0.04

Row | Sequence | PBM 8-mer E-score
26 | AATGCAAA | 0.143 ± 0.091
27 | ATGGTCTA | -0.0528 ± 0.067
28 | GAAGAATA | 0.104 ± 0.034
29 | AACGTGGA | 0.153 ± 0.036
30 | CGCTGCGC | -0.152 ± 0.14
31 | AAAGTATA | 0.282 ± 0.045
32 | AAGACTCT | 0.0105 ± 0.12
33 | ATGTTCCC | 0.0189 ± 0.083
34 | AATGCTAG | -0.0447 ± 0.064
35 | ACCCACGT | 0.359 ± 0.02
36 | TATGTGAA | 0.254 ± 0.13
37 | TTGCTAAA | -0.0675 ± 0.037
38 | CATGCTCA | 0.281 ± 0.034
39 | ACATGCGA | 0.141 ± 0.025
40 | CCTACAAC | 0.126 ± 0.041
41 | ATTATTAA | 0.172 ± 0.066
42 | GGAGCTTA | -0.168 ± 0.098
43 | CATGCGTA | 0.346 ± 0.038
44 | CCCAATGA | 0.0385 ± 0.031
45 | CAGCGTGC | 0.191 ± 0.014
46 | AACACCGC | -0.0751 ± 0.024
47 | GACGTGGC | -0.0348 ± 0.019
48 | GAGATACA | 0.0679 ± 0.025
49 | AACAAGAT | 0.11 ± 0.095
50 | TCTGAAGA | -0.204 ± 0.095

Row | Sequence | PBM 8-mer E-score
51 | CCTCCCAA | 0.0602 ± 0.2
52 | CCCCCAGG | -0.289 ± 0.17
53 | ACGCACGC | 0.205 ± 0.014
54 | GAAACATC | 0.0695 ± 0.12
55 | AGGTGTTC | 0.0938 ± 0.013
56 | CAAGATAC | 0.146 ± 0.047
57 | ACCTTTTA | 0.027 ± 0.18
58 | CGTAGGCA | -0.0828 ± 0.077
59 | ACATGGGA | 0.135 ± 0.03
60 | CGTACAAC | 0.112 ± 0.047
61 | GATGTGCC | -0.0199 ± 0.084
62 | AAACACAT | 0.287 ± 0.014
63 | ACAATGAC | 0.0383 ± 0.055
64 | GATGTCAA | 0.0342 ± 0.06
65 | ACATGTCA | 0.204 ± 0.057
66 | GAGATAAC | 0.104 ± 0.025
67 | TGTGTCAA | 0.254 ± 0.011
68 | CGTGGCAC | 0.251 ± 0.063
69 | ATAACAAC | 0.265 ± 0.079
70 | ATCACGCG | 0.262 ± 0.0089
71 | AGGCCCTC | 0.00332 ± 0.043
72 | ATGGTTTA | 0.161 ± 0.047
73 | CCACGTGC | 0.488 ± 0.0054
74 | CAATAACG | 0.0031 ± 0.057
75 | ACCATGAT | 0.136 ± 0.019

Row | Sequence | PBM 8-mer E-score
76 | TGATAAAA | 0.282 ± 0.056
77 | ATAAAACG | 0.163 ± 0.16
78 | AATGTGTA | 0.167 ± 0.021
79 | CATAACCA | 0.165 ± 0.033
80 | CCGTGTCC | -0.00903 ± 0.072
81 | AATTAGTC | -0.027 ± 0.071
82 | TATGCTGA | -0.0828 ± 0.1
83 | ATATGTTA | 0.284 ± 0.051
84 | AGCATGTC | 0.157 ± 0.0017
85 | GTAGTGAC | -0.0549 ± 0.095
86 | AGTAAAAA | 0.207 ± 0.023
87 | AAGGCCCA | -0.0696 ± 0.03
88 | AATAACTA | 0.125 ± 0.0044
89 | AGAACTGC | -0.0987 ± 0.0029
90 | ATATGACA | 0.263 ± 0.014
91 | ATATTCTC | 0.189 ± 0.055
92 | AGTATAAT | 0.259 ± 0.07
93 | CATTAGAA | 0.0359 ± 0.086
94 | CCATGCTC | 0.084 ± 0.019
95 | GAAAACAA | 0.206 ± 0.059
96 | CACGCGAA | 0.0737 ± 0.06
97 | CTTAATTA | 0.0675 ± 0.075
98 | AGTGTCAA | 0.122 ± 0.14
99 | CAGGGGTC | -0.0985 ± 0.052
100 | AATCATGG | 0.0882 ± 0.19

Row | Sequence | PBM 8-mer E-score
101 | CTTAACAC | 0.135 ± 0.068
102 | ATTAATAG | 0.263 ± 0.1
103 | AGAGAGCG | -0.102 ± 0.039
104 | ATATAAAG | 0.138 ± 0.006
105 | TATCTGCA | 0.0121 ± 0.066
106 | GGCGGATA | -0.183 ± 0.13
107 | AGTAAACA | 0.177 ± 0.012
108 | ATGTGTTC | 0.106 ± 0.0063
109 | ACATGAGA | 0.146 ± 0.056
110 | GAGCTTGA | -0.165 ± 0.014
111 | AATTATCA | 0.273 ± 0.083
112 | CTCAAGAG | -0.266 ± 0.032
113 | CACACGAA | 0.272 ± 0.054
114 | AAGTGTTG | 0.2 ± 0.0011
115 | GGGGGCTA | -0.0501 ± 0.18
116 | CCCATCGA | -0.073 ± 0.074
117 | AGCTAATG | -0.0403 ± 0.0067
118 | ACAAGTGA | 0.0895 ± 0.13
119 | AAACACGC | 0.24 ± 0.054
120 | AACACGTG | 0.4954 ± 0.001
121 | CATAATGA | 0.172 ± 0.059
122 | ATATATCC | 0.237 ± 0.064
123 | AGACGTGC | -0.0899 ± 0.02
124 | GAATGTTA | 0.158 ± 0.079
125 | CGTCGGGA | -0.106 ± 0.096

Row | Sequence | PBM 8-mer E-score
126 | AAAGGCAA | 0.225 ± 0.019
127 | CGGCAATC | -0.205 ± 0.029
128 | ATATTACG | 0.241 ± 0.0048
129 | AATGAATG | 0.2671 ± 0.0011
130 | AATATGAA | 0.279 ± 0.013
131 | ATGTGTAG | 0.25 ± 0.041
132 | AACGTGAA | -0.0163 ± 0.062
133 | CCAAGGCG | -0.191 ± 0.077
134 | CCGCCCCG | 0.236 ± 0.075
135 | AACACGTA | 0.189 ± 0.04
136 | ACGTTTAG | 0.0123 ± 0.031
137 | CATCTCTA | -0.0266 ± 0.00032
138 | CGCCAACC | -0.101 ± 0.11
139 | GCGCGCCC | 0.00746 ± 0.051
140 | ACATATCG | 0.0595 ± 0.028
141 | TACGTGCA | 0.126 ± 0.094
142 | CGCACAGC | -0.171 ± 0.087
143 | CAATGGTA | 0.15 ± 0.041
144 | GACATACA | 0.162 ± 0.037
145 | ATAGCGAG | -0.0262 ± 0.05
146 | AGGCGAAG | -0.078 ± 0.072
147 | GCTGCGAC | -0.219 ± 0.069
148 | AACGCATC | 0.0593 ± 0.014
149 | ATAATGCA | 0.161 ± 0.072
150 | TCGGTAAA | 0.0761 ± 0.071

Row | Sequence | PBM 8-mer E-score
151 | GTTCGGGA | -0.13 ± 0.11
152 | AATAATAC | 0.211 ± 0.029
153 | AACAGATT | -0.0422 ± 0.079
154 | AAACCCAG | -0.00534 ± 0.0017
155 | AACCACTT | 0.109 ± 0.14
156 | CGGGTTGC | -0.0971 ± 0.064
157 | CTGTGTTA | 0.0459 ± 0.023
158 | AACGTGAT | 0.268 ± 0.014
159 | CTCATAGA | -0.0903 ± 0.024
160 | CTTACAAC | -0.0407 ± 0.16
161 | AAGGTTCG | 0.00686 ± 0.047
162 | AAAACACG | 0.193 ± 0.049
163 | CATTTTCA | 0.063 ± 0.11
164 | AATATGTG | 0.273 ± 0.036
165 | AGTGCGTG | 0.0848 ± 0.032
166 | TCAAACCA | 0.172 ± 0.063
167 | AAACAGTT | 0.0134 ± 0.022
168 | ACTCGGTA | -0.0471 ± 0.064
169 | CAGCGTAG | 0.0168 ± 0.0028
170 | ATATGTAA | 0.239 ± 0.05
171 | AGCCACAT | 0.0887 ± 0.052
172 | AGATGTAT | 0.158 ± 0.0099
